In PubChem BioAssay (Tox21):
Inconclusive results are not listed. Values without a mark were called inactive. The call rests on the fitted dose curve. Peptide text beside a SMILES is read from it.

Assay: p53 small molecule agonists, cell-based qHTS assay with rat liver microsomes: qHTS cell viability counter screen (AID 1963580); further: nearly all actives have a fitted effect of over 45% in size
Conditions: p53RE-bla HCT-116 + rat microsomes, ATP viability, 16 h; series mostly up to 66 µM; activity change, negative = cytotoxicity: at the top concentration
Text: National Center for Advancing Translational Sciences [NCATS]
Division of Preclinical Innovation [DPI]
U.S. Environmental Protection Agency [EPA]
National Institutes of Environmental Health Sciences [NIEHS]
National Toxicology Program [NTP]
U.S. Food and Drug Administration [FDA]
p53, a tumor suppressor protein, is activated following cellular insult, including DNA damage and other cellular stresses. The activation of p53 regulates cell fate by inducing DNA repair, cell cycle arrest, apoptosis, or cellular senescence. The activation of p53, therefore, is a good indicator of DNA damage and other cellular stresses. The CellSensor p53RE-bla HCT-116 cell line contains a stably integrated beta-lactamase reporter gene under control of the p53 response elements. The activation of the reporter gene under culture conditions can be detected by fluorescence intensity. This cell line was used to screen the Tox21 10K compound library in the condition of presence of rat liver microsomes and to identify agonists that activate the p53 signaling pathway after in vitro metabolic activation (Ooka et al., Archive of Toxicology 96:1975-1987, 2022). The cytotoxicity of the Tox21 compound library against the p53 RE-bla HCT-116 cell line was tested in parallel by measuring the intra cellular ATP content in the same wells.
Tox21 Assay Protocol Summary:
The p53RE-bla cells were dispensed at 4,000cells/3ul/well in 1536-well black-clear bottom plates. After the assay plates were incubated at 37 C, 5% CO2 incubator for 5 hours, 23 nL of compounds dissolved in DMSO, positive controls or DMSO only was transferred to the assay plate. Following compound addition, 3 uL of rat liver microsomes (Molecular Toxicology, Boone, NC) at final concentration of 0.5 mg/mL and 1uL of B-Nicotinamide adenine dinucleotide 2'-phosphate (NADPH) at final concentration of 0.5 mg/mL were transferred to the assay plate. The plates were incubated at 37 C for 16 hours. 1 uL of LiveBLAzer detection mixture was added to each well and the plates were incubated at room temperature in the dark for 2 h. Fluorescence intensity at 460 and 530 nm emission and 405 nm excitation were measured by an Envision plate reader. For cell viability readout that measures cytotoxicity, 4 ul/well of CellTiter-Glo reagent was added into the assay plates using a Flying Reagent Dispenser. After 30 min incubation at room temperature, the luminescence intensity in the plates was measured using a ViewLux plate reader.
On the % scale 0 is the no-effect control and ±100 the full control effect.

Row | SMILES | activity change, negative = cytotoxicity
1 | Nc1nnc(-c2cccc(Cl)c2Cl)c(N)n1 | -1.02% [at 30.3 µM]
2 | CCCCCCC | -1.11%
3 | C/C=C(/C(=C/C)c1ccc(O)cc1)c1ccc(O)cc1 | -1.14% [at 30.3 µM]
4 | Cc1cccc(C)n1 | 2.33%
5 | Cc1ccccc1N1CCN(CCc2nnc3n2CCCC3)CC1 | 4.4% [at 30.3 µM]
6 | Cc1cc(S(=O)(=O)O)c(N)cc1Cl | 3.35%
7 | CCc1ccc(C(=O)C(C)CN2CCCCC2)cc1 (stereo not given) | -7.07% [at 30.3 µM]
8 | CN1CCC(=C2c3ccccc3CCc3sccc32)CC1 | 6.11% [at 30.3 µM]
9 | CNCCC(Oc1ccccc1OC)c1ccccc1 (stereo not given) | 7.45% [at 30.3 µM]
10 | CCCCOCC(C)O (stereo not given) | -0.784%
11 | CC(=O)[C@@]1(O)CC[C@H]2[C@@H]3C[C@H](C)C4=CC(=O)CC[C@]4(C)[C@H]3CC[C@@]21C | 0.815% [at 30.3 µM]
12 | ClCCl | 1.64%
13 | ClC1=C(Cl)C1(Cl)Cl | 0.535%
14 | CCc1cc(S(=O)(=O)O)c2cc(C(C)C)cccc1-2 | 0.469% [at 30.3 µM]
15 | CC(=O)N[C@@H](CO)C(=O)N[C@@H](CC(=O)O)C(=O)N[C@@H](CCCCN)C(=O)N1CCC[C@H]1C(=O)O (Ac-SDKP-OH) | -7% [at 30.3 µM]
16 | O=P(O)(O)Oc1ccccc1 | -0.108%
17 | CC(C)CCCC(C)NCCC(C)C (stereo not given) | -0.578% [at 30.3 µM]
18 | O=C(O)c1cccc(O)c1 | 0.87%
19 | COc1cccc(O)c1O | -4.37%
20 | O=C(c1ccccc1)c1ccc(Cl)cc1 | -1.11%

Row | SMILES | activity change, negative = cytotoxicity
21 | COC(=O)c1cc(C(=O)OC)cc(S(=O)(=O)O)c1 | -6.67%
22 | O=C(O)c1cccc(C(=O)O)c1C(=O)O | -3.79%
23 | NC(=O)c1ccccc1[N+](=O)[O-] | 0.78%
24 | Nc1ccc(Cl)cc1[N+](=O)[O-] | -7.69%
25 | Cc1ccc2cccnc2c1 | -0.738%
26 | NC12CC3CC(CC(C3)C1)C2 | 0.264% [at 30.3 µM]
27 | [Cl][Sc]([Cl])[Cl] | -3.64%
28 | ONc1ccccc1 | 0.416%
29 | CCCCCCCCOc1ccccc1C(=O)Nc1ccc(C(=O)OCC[N+](C)(CC)CC)cc1 | 3.92% [at 30.3 µM]
30 | Cc1ccc(N(CCO)CCO)cc1 | -1.31%
31 | CN[C@@H]1[C@H](O)[C@H](NC)[C@H]2O[C@@]3(O)C(=O)C[C@@H](C)O[C@H]3O[C@@H]2[C@H]1O | -3.59% [at 30.3 µM]
32 | BrC(Br)C(Br)Br | 2.49%
33 | CCCNC(C)C(=O)Nc1ccccc1C (stereo not given) | -10.9% [at 30.3 µM]
34 | c1cc(N(CC2CO2)CC2CO2)ccc1Cc1ccc(N(CC2CO2)CC2CO2)cc1 (stereo not given) | 9.72%
35 | Cc1cc(C(=O)O)ccc1[N+](=O)[O-] | 0.902%
36 | CCN(CC)CCNC(=O)c1cc(Br)c(N)cc1OC | -15.8% [at 30.3 µM]
37 | C[C@H](CCC(=O)O)[C@H]1CC[C@H]2[C@@H]3[C@H](O)C[C@@H]4C[C@H](O)CC[C@]4(C)[C@H]3C[C@H](O)[C@]12C | 4.82% [at 30.3 µM]
38 | CC(C(=O)O)c1ccc(C(=O)c2ccccc2)s1 (stereo not given) | -7.89% [at 30.3 µM]
39 | Cc1ccc(OC(=O)c2ccccc2O)cc1 | -0.447%
40 | CC(C)(C)c1n[nH]c(=S)n(N)c1=O | 0.443%
